SMN2 splice enh: qHTS Assay for Enhancers of SMN2 Splice Variant Expression; hit rate 2.8% among 210,000; Potency, µM (top dose mostly 46.1 µM), for inactives: at the top dose activity change, positive = activation, actives largely listed as activators; HEK293 SMN2-luciferase splicing reporter, luminescence, 30-36 h; further: % of control where 0% means no effect; nearly all actives have a fitted effect of over 55% in size
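HEK293 cells carry an SMN2 minigene-luciferase reporter in which exon 7 inclusion puts luciferase in frame. Cells were seeded at 2000 cells/well, attached for 10-12 hours, then exposed to compounds for 30-36 hours at 37C before ONE-Glo luminescence.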
ELG1 repair inh: qHTS screen for small molecules that inhibit ELG1-dependent DNA repair in human embryonic kidney (HEK293T) cells expressing luciferase-tagged ELG1; AID 504467, 2011; hit rate 2.3% among 330,000; HEK293T ELG1-luciferase reporter, luminescence, 16 h; DNA damage induced by 5-fluorouridine; Potency, µM (series often up to 46.1 µM), inactives show at the highest dose activity change, negative = inhibition, actives largely listed as inhibitors; further: on the % scale 0 is the no-effect control and ±100 the full control effect; nearly all actives have a fitted effect of over 55% in size
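Reporter activity after DNA damage by 5-fluorouridine is monitored. Compound-treated cells incubate 16 hr at 37 °C, then ONE-Glo is added for 30 min before luminescence reading.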
FLuc modulator: qHTS profiling assay for firefly luciferase inhibitor/activator using purifed enzyme and Km concentrations of substrates (counterscreen for miR-21 project) | Luciferin 4-monooxygenase (Photinus pyralis), P08659 | purified FLuc, Km substrates, luminescence inhibition | Potency, µM (top dose mostly 57.5 µM), without a hit: top-dose activity change, negative = inhibition, most hits filed as inhibitors | hit rate 6.9% among 360,000 | AID 588342, 2011;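 further: plate controls were vehicle for no effect and reference inhibitor for full effect; nearly all actives have a fitted effect of over 55% in size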
Target sequence (P08659 whole entry, looked up): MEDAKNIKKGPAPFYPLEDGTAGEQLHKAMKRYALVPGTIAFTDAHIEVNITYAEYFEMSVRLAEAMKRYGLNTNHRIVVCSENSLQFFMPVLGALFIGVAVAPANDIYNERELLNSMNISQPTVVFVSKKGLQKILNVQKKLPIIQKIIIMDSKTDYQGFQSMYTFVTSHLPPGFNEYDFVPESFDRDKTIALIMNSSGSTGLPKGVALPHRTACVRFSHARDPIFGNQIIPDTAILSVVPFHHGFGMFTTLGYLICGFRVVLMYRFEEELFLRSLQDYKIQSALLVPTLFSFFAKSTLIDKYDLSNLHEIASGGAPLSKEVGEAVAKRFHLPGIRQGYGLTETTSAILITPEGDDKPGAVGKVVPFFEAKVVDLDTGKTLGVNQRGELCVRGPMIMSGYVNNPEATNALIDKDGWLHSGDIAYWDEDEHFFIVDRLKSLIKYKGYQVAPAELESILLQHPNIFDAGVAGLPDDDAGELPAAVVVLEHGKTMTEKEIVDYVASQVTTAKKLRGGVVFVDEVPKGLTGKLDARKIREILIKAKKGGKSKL
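Biochemical qHTS of compounds, final roughly 60 µM downward over six points, against 10 nM purified firefly luciferase using Km concentrations of substrates (10 uM D-luciferin, 10 uM ATP) in Tris acetate pH 7.5 buffer; luminescence output.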
NPC1 prom act: qHTS Assay for NPC1 Promoter Activators; Huh7 NPC1 promoter luciferase reporter, 24 h; Potency, µM (doses to about 9.22 µM), for inactives: at the top dose activation, hits mostly activators; hit rate 2.4% among 320,000; further: % of control where 0% means no effect; nearly all actives have a fitted effect of over 60% in size
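Readout is luciferase luminescence, reflecting NPC1 promoter activation in stably transfected Huh7 cells after 24 h compound exposure at 37 °C in reduced-serum medium with 10% FBS.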
ELG1 genotox: qHTS screen for small molecules that induce genotoxicity in human embryonic kidney (HEK293T) cells expressing luciferase-tagged ELG1 | hit rate 1.3% among 330,000 | AID 504466, 2011 | Potency, µM (highest dose often 46 µM), inactives show at the highest dose activity change, positive = activation, hits mostly activators | HEK293T ELG1-luciferase reporter, luminescence, 16 h; further: % of control where 0% means no effect; nearly all actives have a fitted effect of over 60% in size
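DMSO vehicle served as control against compound-treated ELG1-luciferase HEK293T cells; exposure lasted 16 hr at 37 °C and 5% CO2, followed by ONE-Glo luminescence detection after 30 min.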
Rab9 promoter act: qHTS Assay for Rab9 Promoter Activators. Potency, µM (doses to about 9.22 µM), for inactives: at the highest dose activation, negative = inhibition, most hits filed as activators. Huh7 Rab9 promoter-luciferase reporter, luminescence, 24 h. hit rate 2.8% among 320,000. AID 485297, 2010; further: % of control where 0% means no effect; nearly all actives have a fitted effect of over 60% in size
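Huh7 cells stably carrying Rab9 promoter–luciferase reporter, plated 1500 cells/well, compound added after 2 h and incubated 24 h at 37 °C; luciferase luminescence then read after 10 min with detection reagent.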
Numbers without * were called inactive; [ ] = another dose, or the depositor's remark. Sampled rows, rich in hits. Any-hit rate of the full collection: about 9.2%. The call rests on the fitted dose curve; in most records, active means well fitted curve in the direction sought with a large enough effect; inconclusive means small, poorly fitted or top-dose-only effect, or another doubt; inactive means no such curve, though single readings can be large; an effect the other way counts as inactive or inconclusive. Potency means the concentration at half of the fitted maximal effect.

Cc1ccc(NC(=S)/N=C(\N)Nc2nc(C)c3ccccc3n2)cc1C was read as SMN2 splice enh -28.9%, ELG1 repair inh inconclusive, FLuc modulator 10.7µM*, NPC1 prom act -8.3%, ELG1 genotox -1.5% and Rab9 promoter act -9.6%.
Cc1cc(C)c2c(CC(=O)Nc3c(C(=O)Nc4ccc(Cl)cc4)oc4ccccc34)coc2c1 was read as SMN2 splice enh 14.1% and FLuc modulator -9.5%.
Screening CCOC(=O)c1c(-c2ccccc2)csc1NC(=O)c1cc(-c2ccc(C)c(F)c2)on1 returned FLuc modulator -8.1%.
For Cc1ccc(Cn2c(SCc3ccc(C(=O)O)cc3)nc3cccnc32)cc1 the results were SMN2 splice enh -3.4% and FLuc modulator 16.9µM*.
For Cc1ccc2nc(SCc3nc4ccccc4c(=O)[nH]3)[nH]c2c1 the results were SMN2 splice enh 22.4µM*, ELG1 repair inh inconclusive, FLuc modulator 9.53µM*, NPC1 prom act inconclusive, ELG1 genotox 18.0% and Rab9 promoter act 2.82µM*.
`Cc1ccc(NC(=O)C(NCc2ccccn2)c2ccccc2)cc1` (stereo not given) gave SMN2 splice enh -13.2%, ELG1 repair inh inconclusive, FLuc modulator 16.9µM*, NPC1 prom act 3.4%, ELG1 genotox 20.3% and Rab9 promoter act 2.4%.
For O=C(Nc1ccc(N2CCN(C(=O)c3ccco3)CC2)c(Cl)c1)c1cccnc1 the results were SMN2 splice enh -9.3%, ELG1 repair inh 6.51µM*, FLuc modulator -2.4%, NPC1 prom act -6.7%, ELG1 genotox -12.0% and Rab9 promoter act -6.4%.
Screening Cc1ccc(C(=O)NCC(=O)NCc2ccc(Cl)cc2)s1 returned ELG1 repair inh 7.6% and ELG1 genotox 1.2%.
Screening CCC(=O)NC(=S)Nc1cccc(NC(=O)CC)c1 returned SMN2 splice enh 0.8%, ELG1 repair inh -12.5%, FLuc modulator 13.9%, NPC1 prom act -3.3%, ELG1 genotox 1.4% and Rab9 promoter act -9.4%.
For Cc1cnc(NC(=O)c2ccc(-c3ccc([N+](=O)[O-])cc3)o2)s1 the results were ELG1 repair inh 7.8%, FLuc modulator -4.0%, NPC1 prom act -3.9%, ELG1 genotox -0.4% and Rab9 promoter act -4.0%.
CCOC(=O)c1c(C)[nH]c(C(=O)OCC(=O)NCc2ccccc2)c1C was read as ELG1 repair inh 0.0% and ELG1 genotox 0.1%.
For COc1ccc(S(=O)(=O)CC(=O)c2cc3cc(Br)ccc3oc2=O)cc1 the results were ELG1 repair inh -4.2%, FLuc modulator -16.9%, NPC1 prom act 0.1%, ELG1 genotox 4.8% and Rab9 promoter act -1.2%.
Screening COCCNC(=O)c1c[nH]c2ccc(S(=O)(=O)N3CCc4ccccc43)cc2c1=O returned ELG1 repair inh 10.3µM*, FLuc modulator -19.8%, NPC1 prom act -10.8%, ELG1 genotox -15.1% and Rab9 promoter act -2.9%.
Cc1cc(NC(=O)c2cc(-c3ccccc3)on2)n(-c2ccccc2)n1 was read as SMN2 splice enh inconclusive, ELG1 repair inh 1.9%, FLuc modulator 1.2%, NPC1 prom act -1.5%, ELG1 genotox 0.3% and Rab9 promoter act -1.1%.
Screening CC(/C=C1\SC(=S)N(CC(=O)N2CCN(c3ccccc3)CC2)C1=O)=C\c1ccccc1 returned SMN2 splice enh -0.7%[1.84 µM], ELG1 repair inh -2.5%, FLuc modulator 1.0%, NPC1 prom act -2.4%, ELG1 genotox -1.7% and Rab9 promoter act -5.2%.
For O=C(Nc1ccccc1NC(=O)c1c(F)cccc1F)c1c(F)cccc1F the results were ELG1 repair inh 2.1%, FLuc modulator -2.2%, NPC1 prom act 1.1%, ELG1 genotox -1.9% and Rab9 promoter act -9.1%.

From PubChem
